Inconclusive results are not listed. Activity calls are given as the source filed them. Rule for the calls: active = hit-call score of the fitted dose curve at least 0.9, where 1 is the maximum; inconclusive = response in the unintended direction; inactive = score below 0.9.
assay: ACEA_ER_80hr: ACEA Biosciences xCELLigence Real-Time Cell Analysis on Estrogen Receptor Agonism for Proliferation (AID 2282667); conditions: T47D proliferation, impedance (xCELLigence), 80 h
Method in brief: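 T-47D cells monitored by electrical impedance (xCELLigence) with compound present throughout; 80 h timepoint, positive-direction fitting versus DMSO. Eight-point 1:4 dilutions from 100 uM final, duplicate plates.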

SMILES	outcome	AC50
COc1cc2c(cc1OC)[C@@]13CCN4CC5=CCO[C@H]6CC(=O)N2[C@H]1[C@H]6[C@H]5C[C@H]43	inactive	–
CCC(C)c1cccc(C(C)CC)c1O (stereo not drawn)	inactive	–
OCC(O)CCl (stereo not drawn)	inactive	–
CCCCCCCCCl	inactive	–
CCOC(=O)/C=C(C)/C=C/C[C@@H](C)CCCC(C)C	inactive	–
CCSC(C)CC1CC(=O)C(C(CC)=NOC/C=C/Cl)=C(O)C1 (stereo not drawn)	inactive	–
ClC(Cl)=C(Cl)C(Cl)=C(Cl)Cl	inactive	–
CC(C)OC(=S)S	inactive	–
Oc1c(I)cc(I)cc1I	inactive	–
CCOC(=O)CP(=O)(OCC)OCC	inactive	–
Cc1ccccc1C(=O)Nc1cccc(OC(C)C)c1	inactive	–
O=P(O)(O)CN(CP(=O)(O)O)CP(=O)(O)O	inactive	–
ClCc1cccnc1	inactive	–
OCc1ccco1	inactive	–
COS(=O)(=O)c1ccc(C)cc1	inactive	–
CC(C)=C[C@@H]1[C@@H](C(=O)OCc2coc(Cc3ccccc3)c2)C1(C)C	inactive	–
C[C@H]1O[C@@H](O[C@H]2[C@@H](O)C[C@H](O[C@H]3[C@@H](O)C[C@H](O[C@H]4CC[C@@]5(C)[C@H](CC[C@@H]6[C@@H]5CC[C@]5(C)[C@@H](C7=CC(=O)OC7)CC[C@]65O)C4)O[C@@H]3C)O[C@@H]2C)C[C@H](O)[C@@H]1O	inactive	–

SMILES	outcome	AC50
COc1ccc(C=O)cc1	inactive	–
Cc1ccc2ccccc2c1C	–	13.5 µM (active)
Oc1ccc(-c2ccccc2)cc1	–	10.5 µM (active)
O=C(O)CCC(F)(C(F)(F)F)C(F)(F)F	inactive	–
COP(=S)(OC)Oc1ccc(Sc2ccc(OP(=S)(OC)OC)cc2)cc1	–	0.0233 µM (active)
N#CN=C(N)N	inactive	–
CC(Br)C(=O)O (stereo not drawn)	inactive	–
CN(CCCC(=O)c1cccnc1)N=O	inactive	–
Nc1ccc(Cl)cc1C(=O)c1ccccc1	inactive	–
CNC	inactive	–
O=C(OC1CCCCC1)c1ccccc1C(=O)OC1CCCCC1	inactive	–
P.[In]	–	0.101 µM (active)
O=P(O)(O)c1ccccc1	inactive	–
c1ccc(N=NNc2ccccc2)cc1	inactive	–
CC(C)(c1ccc(OCC2CO2)cc1)c1ccc(OCC2CO2)cc1 (stereo not drawn)	inactive	–
CCOP(=S)(OCC)Oc1nc(Cl)c(Cl)cc1Cl	inactive	–

From PubChem BioAssay (EPA / NIEHS)
